Consider 40 sequences from PMC7862700, “An all-to-all approach to the identification of sequence-specific readers for epigenetic DNA modifications on cytosine”.

ETV1, sequence (P50549 whole entry): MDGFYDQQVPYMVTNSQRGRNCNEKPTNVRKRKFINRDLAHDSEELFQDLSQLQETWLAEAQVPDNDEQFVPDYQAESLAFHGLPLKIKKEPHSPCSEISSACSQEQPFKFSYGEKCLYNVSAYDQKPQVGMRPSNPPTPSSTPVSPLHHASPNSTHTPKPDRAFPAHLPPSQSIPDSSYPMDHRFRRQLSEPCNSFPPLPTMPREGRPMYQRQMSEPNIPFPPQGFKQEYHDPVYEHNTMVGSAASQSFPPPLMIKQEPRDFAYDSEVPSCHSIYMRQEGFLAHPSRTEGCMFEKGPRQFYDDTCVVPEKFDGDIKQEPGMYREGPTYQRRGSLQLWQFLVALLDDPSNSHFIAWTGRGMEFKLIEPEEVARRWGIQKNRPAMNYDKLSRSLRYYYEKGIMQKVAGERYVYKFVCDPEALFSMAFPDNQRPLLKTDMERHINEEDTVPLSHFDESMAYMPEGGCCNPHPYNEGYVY

One assay has as its target T1, ELF3 (Homo sapiens, UniProt P78545 1-371).
T1 sequence: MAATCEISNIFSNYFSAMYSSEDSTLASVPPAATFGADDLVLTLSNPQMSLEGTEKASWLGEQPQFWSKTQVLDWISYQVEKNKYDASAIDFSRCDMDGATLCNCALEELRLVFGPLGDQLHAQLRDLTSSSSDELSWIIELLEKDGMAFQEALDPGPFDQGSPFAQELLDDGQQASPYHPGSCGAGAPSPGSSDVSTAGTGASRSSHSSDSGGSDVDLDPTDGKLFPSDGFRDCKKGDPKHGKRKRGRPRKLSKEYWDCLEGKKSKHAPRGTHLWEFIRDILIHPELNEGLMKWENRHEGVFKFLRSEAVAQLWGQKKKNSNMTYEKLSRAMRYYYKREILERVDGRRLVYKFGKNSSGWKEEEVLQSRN
As to the kind of experiment: DAPPL (digital affinity profiling via proximity ligation, sequencing); 10 mM Tris-HCl pH 7.5, 50 mM NaCl, 1 mM DTT, 4% glycerol, room temperature, 30 min; GST-TFs on glutathione beads, 16-mer random dsDNA library, 0.1% formaldehyde crosslink after washing; high values mean tight binding. Conditions: protein: recombinant; tags: N-terminal GST; dsDNA, one strand shown. The procedure, abridged:
(§1)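 Human transcription factors fused to GST were expressed in yeast, captured on glutathione beads, given DNA barcodes and pooled with a GST-only negative control. Pools were incubated with 200 nmole of a 16-mer random double-stranded DNA library in Tris/NaCl/DTT/glycerol buffer at room temperature for 30 min. They were then washed, crosslinked with 0.1% formaldehyde, proximity-ligated (BsaI/T4 ligase, 1 h, 37 °C), PCR-amplified and sequenced on an Illumina NextSeq500. Binding signal is each 6-mer's read frequency for a factor divided by its frequency for the GST control.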
On to CCTGAT, for which the binding signal is 1.34 fold enrichment (6-mer frequency, TF over GST control).
As to AATACC, the binding signal is 1.12 fold enrichment (6-mer frequency, TF over GST control).
On the same count and under the same terms, the value for ATTATA was 1.39 fold enrichment (6-mer frequency, TF over GST control); that for GATCCT was 1.03 fold enrichment (6-mer frequency, TF over GST control); that for ATCTGC was 1.14 fold enrichment (6-mer frequency, TF over GST control).
Same read-out and setting: with ATACCT the figure was 1.08 fold enrichment (6-mer frequency, TF over GST control); with TGTTTC, 1.68 fold enrichment (6-mer frequency, TF over GST control); with TATGCT, 1.37 fold enrichment (6-mer frequency, TF over GST control).
As for TGGCTT, the binding signal is 1.32 fold enrichment (6-mer frequency, TF over GST control).
CTGATT: the binding signal is 1.12 fold enrichment (6-mer frequency, TF over GST control).
Same read-out and setting: the value for ACTCCG was 1.33 fold enrichment (6-mer frequency, TF over GST control); that for GTTGCT was 1.16 fold enrichment (6-mer frequency, TF over GST control).
In the case of TAATAC, the binding signal is 1.05 fold enrichment (6-mer frequency, TF over GST control).
TCTCAG: the binding signal was 1.37 fold enrichment (6-mer frequency, TF over GST control).
The same measure, in the same setting: with TAAAAT the figure was 1.27 fold enrichment (6-mer frequency, TF over GST control); with TGCGCT, 1.04 fold enrichment (6-mer frequency, TF over GST control); with CCACTA, 1.1 fold enrichment (6-mer frequency, TF over GST control).
In the case of TTCGCT, the binding signal is 1.26 fold enrichment (6-mer frequency, TF over GST control).
As for CCGCAT, the binding signal is 1.95 fold enrichment (6-mer frequency, TF over GST control).
The same measure, in the same setting: with ATCTCG the figure was 1.55 fold enrichment (6-mer frequency, TF over GST control).

The target of another assay is CRX (Homo sapiens, UniProt O43186 1-299). The assay is described as above. Conditions: protein: recombinant; tags: N-terminal GST; dsDNA, one strand shown. The procedure, abridged: as §1
CRX, sequence (O43186 whole entry): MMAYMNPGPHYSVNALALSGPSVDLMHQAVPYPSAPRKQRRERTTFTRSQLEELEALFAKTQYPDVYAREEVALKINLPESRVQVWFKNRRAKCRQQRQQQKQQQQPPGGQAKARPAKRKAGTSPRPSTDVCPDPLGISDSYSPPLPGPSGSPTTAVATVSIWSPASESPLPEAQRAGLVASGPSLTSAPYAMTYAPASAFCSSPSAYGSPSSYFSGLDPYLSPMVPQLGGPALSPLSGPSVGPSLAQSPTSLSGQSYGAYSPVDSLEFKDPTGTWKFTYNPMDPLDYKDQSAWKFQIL
For ACGGAT, the binding signal was 1.61 fold enrichment (6-mer frequency, TF over GST control).
The same measure, in the same setting: the value for ATCGCC was 1.4 fold enrichment (6-mer frequency, TF over GST control); that for TCTCGG was 1.44 fold enrichment (6-mer frequency, TF over GST control); that for TCTTAT was 2.21 fold enrichment (6-mer frequency, TF over GST control).
On the same count and under the same terms, the value for CTACAT was 1.11 fold enrichment (6-mer frequency, TF over GST control).
In the case of TAGATG, the binding signal is 1.52 fold enrichment (6-mer frequency, TF over GST control).
Still for that read-out and setting: with TCCCCC the figure was 1.45 fold enrichment (6-mer frequency, TF over GST control); with AAAATG, 1.1 fold enrichment (6-mer frequency, TF over GST control).
Still for that read-out and setting: the value for TCACTG was 1.09 fold enrichment (6-mer frequency, TF over GST control); that for GTTCTG was 1.01 fold enrichment (6-mer frequency, TF over GST control).
The same measure, in the same setting: the value for CCTTTC was 1.27 fold enrichment (6-mer frequency, TF over GST control).
For the sequence CAATTA, the binding signal is 1.25 fold enrichment (6-mer frequency, TF over GST control).
Still for that read-out and setting: with CAAGAT the figure was 1.23 fold enrichment (6-mer frequency, TF over GST control).
With GCTCAC, the binding signal was 1.37 fold enrichment (6-mer frequency, TF over GST control).
Same read-out and setting: the value for TTTGTA was 1.89 fold enrichment (6-mer frequency, TF over GST control).
Still for that read-out and setting: with TTTTGG the figure was 1.6 fold enrichment (6-mer frequency, TF over GST control).
Still for that read-out and setting: the value for ATGGAT was 1.6 fold enrichment (6-mer frequency, TF over GST control); that for GAACAA was 1.06 fold enrichment (6-mer frequency, TF over GST control).
As to TCACTT, the binding signal is 1.23 fold enrichment (6-mer frequency, TF over GST control).
Turning to GCCTAA, the binding signal is 1.84 fold enrichment (6-mer frequency, TF over GST control).
The same measure, in the same setting: with CCTGAT the figure was 1.44 fold enrichment (6-mer frequency, TF over GST control); with AATACC, 1.44 fold enrichment (6-mer frequency, TF over GST control); with ATTATA, 3.2 fold enrichment (6-mer frequency, TF over GST control).
The same measure, in the same setting: with GATCCT the figure was 1.66 fold enrichment (6-mer frequency, TF over GST control); with ATCTGC, 1.67 fold enrichment (6-mer frequency, TF over GST control).
On the same count and under the same terms, with ATACCT the figure was 1.12 fold enrichment (6-mer frequency, TF over GST control); with TGTTTC, 1.17 fold enrichment (6-mer frequency, TF over GST control); with TATGCT, 1.51 fold enrichment (6-mer frequency, TF over GST control).
As for TGGCTT, the binding signal is 1.75 fold enrichment (6-mer frequency, TF over GST control).
With CTGATT, the binding signal is 1.51 fold enrichment (6-mer frequency, TF over GST control).
In the case of ACTCCG, the binding signal is 1.04 fold enrichment (6-mer frequency, TF over GST control).
In the case of GTTGCT, the binding signal is 1.06 fold enrichment (6-mer frequency, TF over GST control).
The same measure, in the same setting: the value for TAATAC was 2.45 fold enrichment (6-mer frequency, TF over GST control); that for TCTCAG was 1.46 fold enrichment (6-mer frequency, TF over GST control); that for TAAAAT was 1.76 fold enrichment (6-mer frequency, TF over GST control).
The same measure, in the same setting: with TGCGCT the figure was 1.2 fold enrichment (6-mer frequency, TF over GST control).
Consider CCACTA, for which the binding signal was 1.12 fold enrichment (6-mer frequency, TF over GST control).
Still for that read-out and setting: with TTCGCT the figure was 1.13 fold enrichment (6-mer frequency, TF over GST control); with CCGCAT, 1.19 fold enrichment (6-mer frequency, TF over GST control); with ATCTCG, 1.92 fold enrichment (6-mer frequency, TF over GST control).

A further assay concerns the target ETV1 (Homo sapiens, UniProt P50549 1-477). The description is as above. Conditions: protein: recombinant; tags: N-terminal GST; dsDNA, one strand shown. Summed up: as §1
As for ACGGAT, the binding signal was 1.23 fold enrichment (6-mer frequency, TF over GST control).
The same measure, in the same setting: with ATCGCC the figure was 1.32 fold enrichment (6-mer frequency, TF over GST control).
The same measure, in the same setting: the value for TCTCGG was 1.38 fold enrichment (6-mer frequency, TF over GST control); that for TCTTAT was 1.32 fold enrichment (6-mer frequency, TF over GST control).
The same measure, in the same setting: with CTACAT the figure was 1.41 fold enrichment (6-mer frequency, TF over GST control); with TAGATG, 1.15 fold enrichment (6-mer frequency, TF over GST control); with TCCCCC, 1.46 fold enrichment (6-mer frequency, TF over GST control).
As to AAAATG, the binding signal was 1.2 fold enrichment (6-mer frequency, TF over GST control).
Still for that read-out and setting: with TCACTG the figure was 1.21 fold enrichment (6-mer frequency, TF over GST control); with GTTCTG, 1.1 fold enrichment (6-mer frequency, TF over GST control); with CCTTTC, 1.5 fold enrichment (6-mer frequency, TF over GST control).
Still for that read-out and setting: the value for CAATTA was 1.09 fold enrichment (6-mer frequency, TF over GST control).
Still for that read-out and setting: with CAAGAT the figure was 1.06 fold enrichment (6-mer frequency, TF over GST control); with GCTCAC, 1.37 fold enrichment (6-mer frequency, TF over GST control).
For TTTGTA, the binding signal was 1.51 fold enrichment (6-mer frequency, TF over GST control).
On the same count and under the same terms, the value for TTTTGG was 1.55 fold enrichment (6-mer frequency, TF over GST control); that for ATGGAT was 1.06 fold enrichment (6-mer frequency, TF over GST control); that for GAACAA was 1.21 fold enrichment (6-mer frequency, TF over GST control).
Same read-out and setting: with TCACTT the figure was 1.67 fold enrichment (6-mer frequency, TF over GST control); with GCCTAA, 1.22 fold enrichment (6-mer frequency, TF over GST control).
The same measure, in the same setting: the value for CCTGAT was 1.46 fold enrichment (6-mer frequency, TF over GST control); that for AATACC was 1.22 fold enrichment (6-mer frequency, TF over GST control).
ATTATA: the binding signal was 1.3 fold enrichment (6-mer frequency, TF over GST control).
Same read-out and setting: the value for GATCCT was 1.34 fold enrichment (6-mer frequency, TF over GST control).
On the same count and under the same terms, the value for ATCTGC was 1.36 fold enrichment (6-mer frequency, TF over GST control); that for ATACCT was 1.15 fold enrichment (6-mer frequency, TF over GST control).
With TGTTTC, the binding signal was 1.84 fold enrichment (6-mer frequency, TF over GST control).
Still for that read-out and setting: with TATGCT the figure was 1.29 fold enrichment (6-mer frequency, TF over GST control).
The same measure, in the same setting: the value for TGGCTT was 1.1 fold enrichment (6-mer frequency, TF over GST control); that for CTGATT was 1.27 fold enrichment (6-mer frequency, TF over GST control); that for ACTCCG was 1.47 fold enrichment (6-mer frequency, TF over GST control).
Still for that read-out and setting: the value for GTTGCT was 1.38 fold enrichment (6-mer frequency, TF over GST control).
For the sequence TAATAC, the binding signal was 1.11 fold enrichment (6-mer frequency, TF over GST control).
Still for that read-out and setting: with TCTCAG the figure was 1.33 fold enrichment (6-mer frequency, TF over GST control); with TAAAAT, 1.22 fold enrichment (6-mer frequency, TF over GST control).
Still for that read-out and setting: the value for TGCGCT was 1.17 fold enrichment (6-mer frequency, TF over GST control); that for CCACTA was 1.03 fold enrichment (6-mer frequency, TF over GST control).
On the same count and under the same terms, the value for TTCGCT was 1.27 fold enrichment (6-mer frequency, TF over GST control); that for CCGCAT was 1.59 fold enrichment (6-mer frequency, TF over GST control); that for ATCTCG was 1.46 fold enrichment (6-mer frequency, TF over GST control).
